Experimental data as given in PubChem BioAssay (NCATS).
Several values for one entry are separate records, joined by “and”; a condition that tells them apart may be missing. Identical values can stand only once. Records with an inconclusive call do not appear. Where a call stands in place of a potency, no number is given. Activity calls are given as the source filed them. Unless noted, calls follow the shape of the dose curve; as a rule, active = well fitted curve in the direction sought with a large enough effect; inconclusive = small, poorly fitted or top-dose-only effect, or another doubt; inactive = no such curve, though single readings can be large; an effect the other way counts as inactive or inconclusive.

Tests used:
[1] = Cytotoxicity counterscreen for NFkB agonists and antagonists (AID 624476);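 also: cells exposed to compound for 48 hours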; also: potency is read from the fitted curve at half-maximal effect
[2] = qHTS Assay for Identification of Small Molecule Agonists for NFkB Signaling Pathway. (AID 624478);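 also: compounds tested together with TNF alpha at its EC50 of 10 pM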
Outline: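 Cells carrying an NFkB response element-driven beta-lactamase gene are co-treated with compound and 10 pM TNF alpha for 5 h, and reporter activity is then read as 460 and 530 nm fluorescence.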

[3] = qHTS Assay for Identification of Small Molecule Antagonists for NFkB Signaling Pathway. (AID 624479; calls by dose curve;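 also: pathway stimulated with TNF alpha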; also: potency is read from the fitted curve at half-maximal effect)
[4] = Cell Proliferation Assay against the TMD8 Cell Line (AID 651645); settings: TMD8 DLBCL cell line proliferation/viability; at 46.1 µM (top of the series) unless noted;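 also: cells exposed to compound for 48 h before reading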
Outline: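 Luminescent ATP read-out (CellTiter-Glo, 15 min RT) after 48 h compound exposure of log-growing TMD8 cells at 37C; percent activity scaled between DMSO as 100% and 9.2 uM bortezomib final as 0%.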

[5] = Cell Proliferation Assay against the HBL1 Cell Line (AID 651646); settings: HBL1 DLBCL cells; at 46.1 µM (top of the series) unless noted;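 also: cells exposed to compound for 48 h before reading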
Outline: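 500 log-phase HBL1 cells per well in phenol red-free RPMI with 5% FBS were treated with compounds for 48 h at 37 °C, 5% CO2. Viability was read by CellTiter-Glo luminescence, normalized to DMSO (100%) and 9.2 uM bortezomib final (0%).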

[6] = Cell Proliferation Assay against the TMD8 Cell Line (Caspase readout at 16 hrs) (AID 651712); also: potency is read from the fitted curve at half-maximal effect
Outline: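 TMD8 cells (500/well) in phenol-red-free RPMI with glutamine, 5% FBS, were exposed to compounds for 16 h at 37 °C. Caspase 3/7 activation was read by Caspase-Glo luminescence; percent activity normalised to DMSO (0%) and 9.2 uM bortezomib final (100%).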

[7] = Cell Proliferation Assay against the TMD8 Cell Line (Caspase readout at 8 hrs) (AID 651713)
Outline: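 Percent activity derived from Caspase-Glo signal, DMSO set to 0% and bortezomib (9.2 uM final) to 100%. TMD8 cells were exposed to compound for 8 h in RPMI with 5% FBS.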

[8] = HTS Assay for Allosteric Antagonists of the Human D2 Dopamine Receptor: Hit Validation in HTRF (AID 624455);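 also: stable D1 dopamine receptor cell line scored for blocking the D1 response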
Outline: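 Signal from an HTRF read-out in D1-expressing stable cells gave hit activity as inhibition of the D1 response.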

[9] = qHTS assay for small molecule agonists of the antioxidant response element (ARE) signaling pathway (AID 651741; active = well fitted activation curve with a large enough effect in the signal ratio; the % refers to the signal ratio; also: potency is read from the fitted curve at half-maximal effect)
Outline: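 ARE-bla HepG2 cells (beta-lactamase reporter under ARE control) were plated at 2,000 cells/well, preincubated 5 h at 37 C/5% CO2, then treated with DMSO-dissolved compounds for 16 h at 37 C; LiveBLAzer B/G FRET substrate added, fluorescence read after 2 h at room temperature.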

[10] = qHTS assay for small molecule activators of the p53 signaling pathway (AID 651743; active = well fitted activation curve with a large enough effect in the signal ratio, not every such curve was filed as active; the % refers to the signal ratio; also: potency is read from the fitted curve at half-maximal effect); settings: HCT-116 p53RE-bla, beta-lactamase FRET ratio, 16 h; activation: stronger effect = higher value
Outline: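 p53RE-bla HCT-116 cells with a stably integrated beta-lactamase reporter under p53 response elements were plated, rested 5 hours at 37 C/5% CO2, then exposed to compounds in DMSO for 16 hours at 37 C. LiveBLAzer B/G FRET substrate was read after 2 hours at room temperature.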

SMILES: CC1(C)SCCN(S(=O)(=O)c2ccc(OCC#CCO)cc2)[C@@H]1C(=O)NO
- Potency [1]: inactive
- outcome [2]: inactive
- Potency [3]: inactive
- viability (% of control) [4]: 84.4%
- viability, percent of control [5]: 97.2%
- Potency [6]: inactive
- Potency [7]: inactive

SMILES: Cn1cnc([N+](=O)[O-])c1Sc1ncnc2nc[nH]c12
- Potency [8]: inactive
- Potency [9]: 27.3 µM (active) and 37.6 µM (active)
- Potency [10]: 25.1 µM (active) and 28.2 µM (active)

SMILES: C[C@H](NC(=O)Cc1cc(F)cc(F)c1)C(=O)N[C@@H]1C(=O)N(C)c2ccccc2-c2ccccc21
- Potency [1]: inactive
- outcome [2]: inactive
- Potency [3]: inactive
- viability (% of control) [4]: 86.6%
- viability, percent of control [5]: 87.3%
- Potency [6]: inactive
- Potency [7]: inactive

SMILES: Cc1cc(-c2ccc(CC(=O)Nc3ccc(-c4cccnc4)cc3)cc2)ccn1
- Potency [1]: inactive
- outcome [2]: inactive
- Potency [3]: inactive
- viability (% of control) [4]: 62.3%
- viability, percent of control [5]: 101%

SMILES: Nc1ncnc2nc(-c3ccc(N4CCOCC4)nc3)cc(-c3cccc(Br)c3)c12
- Potency [8]: inactive
- Potency [1]: inactive
- viability (% of control) [4]: 74.7%
- viability, percent of control [5]: 66.5%

SMILES: Cn1c(=O)c(F)c(Nc2ccc(I)cc2F)c2c(=O)n(C[C@@H](O)CO)cnc21
- Potency [1]: inactive
- outcome [2]: inactive
- Potency [3]: inactive
- viability (% of control) [4]: 63.3%
- viability, percent of control [5]: 38.3%
- Potency [6]: inactive

SMILES: CNC(=O)c1ccccc1Sc1ccc2c(/C=C/c3ccccn3)n[nH]c2c1
- Potency [1]: inactive
- outcome [2]: inactive
- Potency [3]: inactive
- viability (% of control) [4]: 23.8%
- viability, percent of control [5]: 56.4%
- Potency [6]: inactive
- Potency [7]: inactive

SMILES: NC(=O)c1cnccn1
- Potency [8]: inactive
- Potency [9]: inactive
- activation [10]: 0.545% (inactive) and -2.21% (inactive)

SMILES: O=NN(CCCl)C(=O)NCCCl
- Potency [8]: inactive
- activation [10]: 14.7% (inactive)

SMILES: O=C(O)CCc1ccc(NCc2cccc(Oc3ccccc3)c2)cc1
- Potency [1]: inactive
- outcome [2]: inactive
- Potency [3]: inactive
- viability (% of control) [4]: 107%
- viability, percent of control [5]: 95.9%
- Potency [6]: inactive
- Potency [7]: inactive

SMILES: COc1cc2c(cc1OC)CN(CCc1ccc(NC(=O)c3cccc4c(=O)c5cccc(OC)c5[nH]c34)cc1)CC2
- Potency [1]: inactive
- outcome [2]: inactive
- Potency [3]: inactive
- viability (% of control) [4]: 56%
- viability, percent of control [5]: 0.316%
- Potency [6]: inactive
- Potency [7]: inactive

SMILES: COc1cccc2cc(-c3nc(C4CCC(C(=O)O)CC4)n4ncnc(N)c34)[nH]c12 (stereo unspecified)
- Potency [1]: inactive
- outcome [2]: inactive
- Potency [3]: inactive
- viability (% of control) [4]: 18.4%
- viability, percent of control [5]: 58.5%

SMILES: OC[C@H](Cc1ccccc1)Nc1nc(Oc2ccc3c(c2)CCC3)nc2c1ncn2Cc1ccc(-c2ccccc2)cc1
- Potency [1]: inactive
- outcome [2]: inactive
- Potency [3]: inactive
- viability (% of control) [4]: 54.4%
- viability, percent of control [5]: 35.2%

SMILES: Cc1cc2c(C(C)C)c(O)c(O)c(C=O)c2c(O)c1-c1c(C)cc2c(C(C)C)c(O)c(O)c(C=O)c2c1O
- Potency [8]: inactive
- viability (% of control) [4]: 5.42%
- viability, percent of control [5]: 6.38%
- Potency [6]: inactive

SMILES: CCOc1cc(C(=O)Nc2ccc(Cl)c(-c3nc4ccccc4[nH]3)c2)cc(OCC)c1OCC
- Potency [1]: inactive
- outcome [2]: inactive
- Potency [3]: inactive
- viability (% of control) [4]: 69.8%
- viability, percent of control [5]: 85.2%
- Potency [6]: inactive
- Potency [7]: inactive

SMILES: CCOC(=O)C1=C[C@@]2(CC)CCCN3CCc4c(n1c1ccccc41)[C@H]32
- Potency [1]: inactive
- outcome [2]: inactive
- Potency [3]: inactive
- viability (% of control) [4]: 87.1% [at 29.8 µM]
- viability, percent of control [5]: 96.9% [at 29.8 µM]
- Potency [6]: inactive
- Potency [7]: inactive

SMILES: Cc1ccccc1C(OCCN(C)C)c1ccccc1 (stereo unspecified)
- Potency [8]: inactive
- Potency [9]: inactive
- activation [10]: -4.64% (inactive)

SMILES: COc1cc(Oc2ccnc3cc(OC)c(OC)cc23)ccc1NC(=O)NC(C)c1nccs1 (stereo unspecified)
- Potency [1]: inactive
- outcome [2]: inactive
- Potency [3]: 16.8 µM (active)
- viability (% of control) [4]: 69%
- viability, percent of control [5]: 59.4%

SMILES: Nc1nccc(-c2ccc3noc(-c4ccc(Cl)cc4)c3c2)n1
- Potency [1]: inactive
- outcome [2]: inactive
- Potency [3]: 3.75 µM (active)
- viability (% of control) [4]: 81.3%
- viability, percent of control [5]: 109%
- Potency [6]: inactive
- Potency [7]: inactive

SMILES: CC(=O)Oc1ccccc1C(=O)O
- Potency [8]: inactive
- Potency [9]: inactive
- activation [10]: -2.89% (inactive) and -7.19% (inactive) and 1.5% (inactive)

SMILES: CCCc1nn(C)c2c(=O)[nH]c(-c3cc(S(=O)(=O)N4CCN(C)CC4)ccc3OCC)nc12
- Potency [1]: inactive
- outcome [2]: inactive
- Potency [3]: inactive
- viability (% of control) [4]: 102%
- viability, percent of control [5]: 106%
- Potency [6]: inactive
- Potency [7]: inactive

SMILES: C[C@@H]1C[C@H]2[C@@H]3CCC4=CC(=O)C=C[C@]4(C)C3(F)[C@@H](O)C[C@]2(C)[C@@]1(O)C(=O)CO (stereo partly specified)
- Potency [1]: inactive
- outcome [2]: inactive
- Potency [3]: inactive
- viability (% of control) [4]: 40.7%
- viability, percent of control [5]: 28.2%
- Potency [6]: inactive
- Potency [7]: inactive

SMILES: COCC(=O)NCC=Cc1ccc2ncnc(Nc3ccc(Oc4ccc(C)nc4)c(C)c3)c2c1
- Potency [1]: 26.4 µM (active)
- outcome [2]: inactive
- Potency [3]: 10.6 µM (active)
- viability (% of control) [4]: 28.1%
- viability, percent of control [5]: 41.4%
- Potency [6]: inactive

SMILES: CO[C@@H]1[C@H](N(C)C(=O)c2ccccc2)C[C@H]2O[C@]1(C)n1c3ccccc3c3c4c(c5c6ccccc6n2c5c31)C(=O)NC4
- Potency [1]: inactive
- outcome [2]: inactive
- Potency [3]: inactive
- viability (% of control) [4]: 7.74%
- viability, percent of control [5]: 23%
- Potency [6]: 2.09 µM (active)

SMILES: COc1ccc(CC2=NN3C([C@@H](CCc4ccccc4)[C@@H](C)O)=NC(C)C3C(=O)N2)cc1OC (stereo partly specified)
- Potency [1]: inactive
- outcome [2]: inactive
- Potency [3]: inactive
- viability (% of control) [4]: 72.3%
- viability, percent of control [5]: 73.7%
- Potency [6]: inactive
- Potency [7]: inactive

SMILES: NC(N)=NC(=O)c1nc(Cl)c(N)nc1N
- Potency [8]: inactive
- activation [10]: -2.4% (inactive)

SMILES: NC(=O)C1CCCc2c1[nH]c1ccc(Cl)cc21 (stereo unspecified)
- Potency [1]: inactive
- outcome [2]: inactive
- Potency [3]: inactive
- viability (% of control) [4]: 94.1%
- viability, percent of control [5]: 73.1%
- Potency [6]: inactive
- Potency [7]: inactive
